Screening results from PubChem BioAssay.
Only some compounds are listed: those with a hit (about 13% of all), similar ones and a draw of the others.
Pf growth 96h – P. falciparum growth inhibition at 96 hours. P. falciparum luciferase reporter growth, 96 h. Potency, µM (doses to about 28.7 µM), hits mostly inhibitors. 320,000 compounds, 6.9% hits
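Compounds incubated with erythrocytes infected by luciferase-expressing P. falciparum (2% hematocrit, 0.05% parasitemia final) for 96 hours, 37 C in 5% CO2. Growth inhibition scored as decreased luciferase luminescence.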
HCMV inh – inhibitors of human cytomegalovirus. HFF cells, HCMV-luciferase reporter, 72 h; hits give low values. activity change, negative = inhibition, % at 57.5 µM. 410,000 compounds, 4.5% hits; in the data active = activity change below about -60%; inconclusive = no clear call, values can overlap the other calls; inactive = above about -39%
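Two compound doses tested in HFFs infected with HCMV-luciferase, MOI 1 PFU/cell, 72 h at 37C. Lysate luminescence read with OneGlo; data normalized against buffer-only and 10uM Salinomycin inhibitor controls.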
Pf growth 48h – P. falciparum growth inhibition at 48 hours (one generation); Potency, µM (top dose mostly 28.7 µM), hits mostly inhibitors; P. falciparum luciferase growth in erythrocytes, 48 h; 310,000 compounds, 5.9% hits; AID 504832
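First compound was added to culture medium, then infected red cells at 0.1% parasitemia and 2% hematocrit (final). After incubation at 37 C under 5% CO2, luciferase detection reagent was dispensed and light output recorded.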
HCV inh – inhibitors of hepatitis C virus infection | Potency, µM (series often up to 41.8 µM), actives largely listed as inhibitors | 340,000 compounds, 3.4% hits | Huh7.5.1 HCVcc-Cre infection, luciferase reporter, 44 h | AID 651820
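Compounds are dispensed onto cells plated 4 h earlier at 1,000 per well, with HCVcc-Cre virus (about 0.5 moi) added next. Following 44 h of culture, luminescent signal is measured for 15 sec after 15 min with substrate at room temperature.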
Each line names hits and unclear results; the compound was inactive in the other large screens. Unless noted, calls come from the whole dose curve; as a rule, active = well fitted inhibition curve with a large enough effect; inconclusive = small, poorly fitted or top-dose-only effect, or another doubt; inactive = no such curve, though single readings can be large or run the other way.

CC[N+](CC)(CC)CCCOC(=O)C(O)(c1ccccc1)C1CCCCC1 (configuration not stated)	Pf growth 48h 2.9µM (no result: Pf growth 96h)
Cc1cccc(OCC(=O)Nc2cc(C)c(C)cc2O)c1	Pf growth 48h 3.7µM
O=C(CN1C(=O)C2CCCCC2C1=O)Nc1nc(-c2ccccn2)cs1 (configuration not stated)	Pf growth 96h inconclusive, HCV inh inconclusive (no result: Pf growth 48h)
COc1ccc(C2CCCN2C(=S)Nc2ccc(C)cc2Cl)cc1OC (configuration not stated)	HCV inh inconclusive
Cc1ccc(OCCN2CCN(CC(O)Cn3c4ccccc4c4ccccc43)CC2)cc1 (configuration not stated)	Pf growth 48h 2.6µM, HCV inh inconclusive
CC(C)(C)OC(=O)N1CCN(C(=O)c2[nH]cnc2C(=O)N[C@@H](Cc2ccccc2)C(=O)OCc2ccccc2)CC1	Pf growth 96h inconclusive, HCMV inh inconclusive, Pf growth 48h inconclusive
Cc1cc(=O)n2nc(N(C)CC(=O)NCc3ccccc3C)sc2n1	none (no result: Pf growth 96h, Pf growth 48h, HCV inh)
COc1cc(C(C[N+](=O)[O-])c2c(-c3ccccc3)cc3ccccn23)cc(OC)c1OC (configuration not stated)	Pf growth 96h 12µM, HCMV inh inconclusive (no result: Pf growth 48h)
O=C(NCCC1=CCCCC1)c1ccc2c(c1)ncn2-c1ccc(F)c(F)c1	none (no result: Pf growth 96h, Pf growth 48h, HCV inh)
COc1cccc(CNC(=O)COCc2cc(-c3ccc4c(c3)OCO4)on2)c1	none (no result: Pf growth 96h, Pf growth 48h, HCV inh)
O=C1C2CCCN2c2ccc(S(=O)(=O)N3CCOCC3)cc2N1Cc1ccccc1F (configuration not stated)	Pf growth 96h 12µM, Pf growth 48h inconclusive (no result: HCMV inh)
CC(=O)C1=C(O)C(=O)N(c2cc(C(C)(C)C)on2)C1c1ccc(C(C)C)cc1 (configuration not stated)	Pf growth 96h 13µM (no result: HCMV inh)
CCOC(=O)c1[nH]c2ccc(F)cc2c1NC(=O)C(C)N1CCc2cc(OC)c(OC)cc2C1 (configuration not stated)	Pf growth 96h inconclusive, Pf growth 48h 15µM, HCV inh inconclusive
CCOC(=O)CNC(=O)CSc1ccc(-c2nc3ccccc3[nH]2)cn1	none
Cc1ccc(C)c(NC(=O)CCS(=O)(=O)c2cccc3nsnc23)c1	none (no result: Pf growth 96h, Pf growth 48h, HCV inh)
CN1[C@@H]2CC[C@H]1CC(OC(=O)C1C=Nc3ccccc31)C2 (some centres not stated)	Pf growth 96h 13µM, Pf growth 48h inconclusive
CCOC(=O)c1c(/N=C/c2cc(OC)cc([N+](=O)[O-])c2O)sc(C)c1C	none
CNC(=S)NC1CC2CCC(C1)N2Cc1ccccc1 (configuration not stated)	none
CCCc1cc(=O)[nH]c(NCCc2ccccc2)n1	Pf growth 96h 13µM, Pf growth 48h inconclusive
CCC(=O)N1CCc2cc(S(=O)(=O)CCC(=O)Nc3ccc(CC)cc3)ccc21	none
CCN1CCc2nc(NC(=O)C(c3ccccc3)c3ccccc3)sc2C1	Pf growth 96h 8.28µM (no result: Pf growth 48h)
COc1ccc(-n2c(-c3ccc(Br)cc3)c[n+]3c2CCc2ccccc2-3)cc1	Pf growth 96h 0.47µM, HCMV inh -100, Pf growth 48h 1.9µM, HCV inh inconclusive
CC(=O)c1cc(F)ccc1OCC(=O)N1CCN(c2ccc(F)cc2)CC1	Pf growth 48h 4.1µM, HCV inh inconclusive
CCNC(=O)C1(C)CCCN(C(=O)c2sccc2C)C1 (configuration not stated)	none (no result: Pf growth 96h, Pf growth 48h, HCV inh)
CCN1CCc2nc(NC(=O)c3ccc(S(=O)(=O)N(C)C)cc3)sc2C1	none
Cc1cc(C)n2nc(CNS(=O)(=O)c3ccc(Cl)cc3)nc2n1	none (no result: Pf growth 96h, Pf growth 48h, HCV inh)
CN(C)c1cccc2c1c(NC(=O)c1ccc(Cl)cc1)nn2C	Pf growth 96h inconclusive, HCV inh inconclusive
Cc1cccc(C)c1-n1c(=O)c2nc3ccccc3nc2c2ccccc21	HCMV inh -96 (no result: Pf growth 96h, Pf growth 48h, HCV inh)
COc1ccc2c([N+](=O)[O-])c(-c3ccccc3)[nH]c2c1	none (no result: Pf growth 96h, Pf growth 48h, HCV inh)
O=C(Cc1ccc(-n2c(=S)[nH]c3ccccc3c2=O)cc1)N1CCN(c2ccccc2)CC1	none (no result: Pf growth 48h)
COc1ccc2[nH]c(=O)c(CN(Cc3ccco3)C(c3nnnn3Cc3ccccc3)C(C)C)cc2c1 (configuration not stated)	Pf growth 96h 3.3µM, HCMV inh -98, HCV inh inconclusive (no result: Pf growth 48h)
CC(C)C[C@H](NC(=O)c1nc[nH]c1C(=O)N1CCNCC1)C(=O)OC(C)(C)C	none
CCOc1ccccc1C(=O)N(C)CC(=O)Nc1ccc(OC)cc1	none
CCCCCCCCCCCCN1CCSCCS1(=O)=O	none (no result: Pf growth 96h, Pf growth 48h, HCV inh)
CCN(CC)S(=O)(=O)c1ccc(N/N=C(\C)c2ccc(OC)cc2O)nc1	Pf growth 96h inconclusive, HCMV inh -62, Pf growth 48h 13µM, HCV inh inconclusive
O=S1(=O)c2ccccc2N(Cc2cccc(Cl)c2)c2ccccc21	none (no result: Pf growth 96h, Pf growth 48h, HCV inh)
O=C(NCCc1c[nH]c2ccccc12)C(=O)NCC(c1cccnc1)N1CCN(c2ccccc2)CC1 (configuration not stated)	Pf growth 96h 8.28µM, HCMV inh inconclusive, Pf growth 48h 13.1µM, HCV inh 10µM
COc1ccc(N(CC(=O)NCc2ccccc2)C(=O)CCC(=O)Nc2cc(C)ccn2)c(OC)c1	Pf growth 96h 0.47µM, Pf growth 48h 1.7µM
CC(C)N(CC(=O)Nc1ccc(Cl)cc1C(F)(F)F)C(=O)CCl	HCMV inh -98.8, HCV inh 3.98µM
O=C(NCC1OCCc2ccccc21)c1cc(COc2c(F)cccc2F)on1 (configuration not stated)	Pf growth 96h 13µM, HCMV inh inconclusive, HCV inh inconclusive
CSc1nc(N)nc(SCC(=O)C23CC4CC(CC(C4)C2)C3)c1C#N	Pf growth 48h inconclusive, HCV inh 10µM
O=C(NCCc1c[nH]c2ccccc12)/C(=C/c1ccco1)NC(=O)c1ccco1	Pf growth 96h 0.29µM
C#CCOCCOCCOCCNc1nc(N2CCOCC2)nc(N2CCN(C(=O)CCCCCCCCCCNC(=O)[C@H]([C@@H](C)CC)n3cc(CCCCN=C(N)N)nn3)CC2)n1	Pf growth 96h 0.52µM, Pf growth 48h 0.37µM
CC1CCN(C(=O)c2[nH]cnc2C(=O)N[C@@H](Cc2ccccc2)C(=O)OC(C)(C)C)CC1	HCMV inh inconclusive
CC(=O)N(CN1C(=O)CCC1=O)c1ccc(Cl)c(Cl)c1	Pf growth 96h inconclusive, HCMV inh -66
CC(=O)N1c2ccc(S(=O)(=O)N3CCC(C(=O)Nc4cccc(C(F)(F)F)c4)CC3)cc2CC1C (configuration not stated)	Pf growth 96h inconclusive, HCMV inh -89, Pf growth 48h inconclusive, HCV inh 2.5µM
O=S(=O)(c1ccccc1)c1nc(-c2ccc(Cl)cc2Cl)oc1N1CCCCCC1	none (no result: Pf growth 96h, Pf growth 48h, HCV inh)
COC(=O)c1cc(NC(=O)c2cc3sccc3n2Cc2ccc(Cl)cc2)cc(C(=O)OC)c1	none (no result: Pf growth 96h, Pf growth 48h, HCV inh)
COc1ccc(Cl)cc1C(=O)C1CCCN(Cc2cnc(N3CCOCC3)s2)C1 (configuration not stated)	Pf growth 96h 10.4µM, HCMV inh inconclusive, Pf growth 48h inconclusive, HCV inh inconclusive
